Measurements: the antibiotic and cytotoxicity screens of Wong et al. (2023)
Hit rate of the full screen: of about 39,000 compounds, about 500 (1.3%) were called active. This excerpt belongs to a sample that is enriched for actives.

System: S. aureus RN4220
Experiment: growth inhibition call (relative growth <= 0.2)
Settings: 50 µM

Question: With `O=C(C[C@@H]1CC[C@H]2NC[C@H](O)COC[C@@H]2O1)NCCN1CCCCC1` as the compound, how does the growth inhibition call read?
Answer: The growth inhibition call was “inactive”.

Question: With `O=C([O-])CCC(=O)OCC(NC(=O)C(Cl)Cl)C(O)c1ccc([N+](=O)[O-])cc1.[Na+]` (stereo not given) as the compound, how does the growth inhibition call read?
Answer: The growth inhibition call was “inactive”.

Question: Which growth inhibition call does the source give for `COc1ccc(S(=O)(=O)N(C)C[C@@H]2Oc3ccc(NC(=O)Cc4ccccc4)cc3CC(=O)N([C@@H](C)CO)C[C@@H]2C)cc1` here?
Answer: The growth inhibition call was “inactive”.

Question: For `C[C@H]1CN([C@@H](C)CO)C(=O)c2c(c3ccccc3n2C)-c2ccccc2CO[C@H]1CN(C)Cc1ccc(C(=O)O)cc1`, which growth inhibition call is on record?
Answer: Its growth inhibition call is “inactive”.

Question: Which growth inhibition call does the source give for `CC(C)N1C[C@H](C)[C@@H](CN(C)Cc2ccc(Oc3ccccc3)cc2)Oc2c(NC(=O)C3CCNCC3)cccc2C1=O` here?
Answer: Its growth inhibition call is “active”.

Question: Which growth inhibition call does the source give for `COc1cc(C)c(C(=O)O)c(O)c1` here?
Answer: Its growth inhibition call is “inactive”.

Question: For `O=C(C[C@@H]1CC[C@@H]2[C@H](COC[C@@H](O)CN2C(=O)Nc2cc(Cl)cc(Cl)c2)O1)N1CCOCC1`, which growth inhibition call is on record?
Answer: Its growth inhibition call is “active”.

Question: For `C[C@@H]1CN([C@H](C)CO)C(=O)c2cc(NC(=O)C3CCCCC3)ccc2O[C@@H](C)CCCCO[C@@H]1CN(C)Cc1ccc2c(c1)OCO2`, which growth inhibition call is on record?
Answer: Its growth inhibition call is “inactive”.

Question: Which growth inhibition call does the source give for `C[C@H](CO)N1C[C@H](C)[C@H](CN(C)S(=O)(=O)c2ccc(F)cc2)Oc2c(NC(=O)C3CCOCC3)cccc2C1=O` here?
Answer: Its growth inhibition call is “inactive”.

Question: For `CC(C)NC(=O)N(C)C[C@@H]1Oc2c(NS(=O)(=O)c3ccc(F)cc3)cccc2C(=O)N([C@H](C)CO)C[C@H]1C`, which growth inhibition call is on record?
Answer: The growth inhibition call was “inactive”.

Question: Which growth inhibition call does the source give for `CO[C@H](CN(C)C(=O)Nc1ccc(C(F)(F)F)cc1)[C@@H](C)CN(Cc1ccccc1Cl)[C@@H](C)CO` here?
Answer: The growth inhibition call was “inactive”.

Question: For `C[C@@H]1CCCCO[C@@H](CN(C)C(=O)CCC(F)(F)F)[C@@H](C)CN([C@H](C)CO)C(=O)c2cc(NC(=O)NC3CCCCC3)ccc2O1`, which growth inhibition call is on record?
Answer: Its growth inhibition call is “inactive”.

Question: How did the growth inhibition call turn out when `Cc1noc(C)c1NC(=O)Nc1ccc2c(c1)C(=O)N([C@@H](C)CO)C[C@@H](C)[C@@H](CN(C)C(=O)Nc1ccc(C(F)(F)F)cc1)O2` was run?
Answer: The growth inhibition call was “active”.

Question: With `COCC(=O)Nc1ccc2c(c1)C(=O)N(C)[C@@H]1CC[C@@H](CC(=O)N3CCc4ccccc4C3)O[C@H]1CO2` as the compound, how does the growth inhibition call read?
Answer: The growth inhibition call was “inactive”.

Question: With `C[C@@H]1CN([C@H](C)CO)C(=O)CCCn2cc(nn2)CO[C@H]1CN(C)S(C)(=O)=O` as the compound, how does the growth inhibition call read?
Answer: The growth inhibition call was “inactive”.

Question: Which growth inhibition call does the source give for `c1n[nH]nc1SSc1cn[nH]n1` here?
Answer: Its growth inhibition call is “active”.

Question: With `CCCCCCC#C[Si](O[C@H](c1ccccc1)c1cn(Cc2cccc(Cl)c2)nn1)(C(C)C)C(C)C` as the compound, how does the growth inhibition call read?
Answer: Its growth inhibition call is “inactive”.

Question: `C[C@@H]1CN([C@@H](C)CO)C(=O)c2cc(NC(=O)C3CCCCC3)ccc2O[C@@H](C)CCCCO[C@H]1CN(C)C(=O)c1ccccc1` was tested. Which growth inhibition call did it give?
Answer: Its growth inhibition call is “inactive”.

Question: Which growth inhibition call does the source give for `CON=C(C(=O)NC1C(=O)N2C(C(=O)OC(C)OC(C)=O)=C(COC(N)=O)CSC12)c1ccco1` (stereo not given) here?
Answer: Its growth inhibition call is “inactive”.

Question: How did the growth inhibition call turn out when `CCCCCCCCCCCCCCCC[N+](C)(C)Cc1ccccc1.[Cl-]` was run?
Answer: Its growth inhibition call is “inactive”.
